Compounds with a hit are over-represented: about 6.7% of the library has one in this group of screens.
Pf Dd2 growth – blocks growth of Plasmodium falciparum Dd2 parasites; P. falciparum Dd2 growth, SYBR Green, 72 h; active compounds read low; activity change, % at 10 µM; 2.3% of 94,000 active; AID 1159554; in the data active = activity change below about -80%; inconclusive = no clear call, values can overlap the other calls
T cruzi growth-1 – T. cruzi proliferation inhibition; T. cruzi beta-gal in NIH3T3, GalScreen luminescence, 90 h; 5.9% of 77,000 active; inhibition, % at 8.34 µM; AID 624255;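 active = mean inhibition above about 93%, with at least 55% of replicates each passing it, limit read from the data, passing the limit was not always enough; inconclusive = only one of those two conditions holds; inactive = neither condition holds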
C diff HTS – blocks growth of Clostridium difficile | Clostridium difficile clinical isolate growth, OD600, 24 h; active compounds read low | growth activity, negative = inhibition, % at 16 µg/mL (by protocol) | 0.25% of 86,000 active | AID 1259249;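 active = mean growth activity at or below -80% and every replicate also at or below -80%; inconclusive = mean at or below -80% but some replicate above -80%; inactive = mean growth activity above -80%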;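 also: 0% = DMSO wells and -100% = levofloxacin 16 µg/mL wells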
T cruzi growth-2 – blocks T. cruzi growth in NIH3T3 host cells; shares compounds with T cruzi growth-1; T. cruzi beta-gal in NIH3T3, GalScreen luminescence, 90 h; inhibition, % at 8.35 µM; 72% of 5,600 active; AID 651739;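 active = mean replicate inhibition above about 95% and at least 55% of replicates individually reaching it, limit read from the data; inconclusive = only one of the two criteria is met; inactive = neither criterion is met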
T cruzi growth-3 – inhibitors of T. cruzi proliferation; AID 651740; shares compounds with T cruzi growth-1; T. cruzi beta-gal in NIH3T3, GalScreen luminescence, 90 h; 21% of 5,600 active; inhibition, % at 2.09 µM;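 active = mean inhibition above about 95%, with at least 55% of replicates also reaching it, limit read from the data; inconclusive = meets just one of the two conditions; inactive = meets neither condition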;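 also: plate controls were neutral control median for no effect and positive control median for full effect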
NIH3T3 tox – cytotoxicity in mouse NIH/3T3 fibroblasts; shares compounds with T cruzi growth-1; NIH/3T3 viability, CellTiter-Glo ATP luminescence, 90 h; cytotoxicity (signal decrease), % at 8.35 µM; 14% of 5,600 active; AID 651742;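 active = mean signal decrease across replicates above about 35% based on untreated-well scatter, with enough replicates individually passing, limit read from the data; inconclusive = no rule stated though some were filed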;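 also: 0% = median of neutral control wells and 100% = median of positive control wells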
3T3 cytotox 2 – cytotoxicity in mouse NIH/3T3 fibroblasts; shares compounds with T cruzi growth-1; NIH/3T3 viability, CellTiter-Glo ATP luminescence, 90 h; inhibition, % at 24.9 µM; 56% of 5,600 active; AID 651744;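 active = mean loss of cell viability signal at or above a set limit, and enough replicates individually reaching it; inconclusive = meets only the mean limit or only the replicate share; inactive = meets neither condition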;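 also: 0% = median of neutral control wells and 100% = median of positive control wells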
Numbers without * were called inactive.

`C[C@H](CO)N1C[C@H](C)[C@H](CN(C)C(=O)c2ccc3c(c2)OCO3)Oc2cc(-c3ccccc3)ccc2S1(=O)=O` gave Pf Dd2 growth -27 and C diff HTS -3.
For C[C@@H]1CN([C@@H](C)CO)C(=O)Cc2cc(NC(=O)NC3CCCCC3)ccc2O[C@H]1CN(C)C(=O)NC1CCCCC1 the results were Pf Dd2 growth 11, T cruzi growth-1 28 and C diff HTS -1.
For C[C@@H]1CCCCO[C@H](CN(C)C(=O)Nc2ccc(C(F)(F)F)cc2)[C@@H](C)CN([C@@H](C)CO)C(=O)c2cc(NC(=O)c3ccncc3)ccc2O1 the results were Pf Dd2 growth -63, T cruzi growth-1 72 and C diff HTS 3.
`CN(C)C(=O)c1ccc(-c2ccc([C@H]3[C@@H](CO)N4CCCCN(C(=O)C5CCCC5)C[C@@H]34)cc2)cc1` gave Pf Dd2 growth 15, T cruzi growth-1 inconclusive, C diff HTS -7, T cruzi growth-2 110*, T cruzi growth-3 93, NIH3T3 tox -20 and 3T3 cytotox 2 -2.
Screening COc1ccc(NC(=O)Nc2ccc3c(c2)C(=O)N([C@@H](C)CO)C[C@@H](C)[C@H](CN(C)S(=O)(=O)c2ccc(OC)cc2)OCCCC[C@H](C)O3)cc1 returned Pf Dd2 growth -75, T cruzi growth-1 16 and C diff HTS -1.
`OC[C@H]1[C@@H](c2ccc(-c3ccc(F)cc3)cc2)[C@@H]2CN(Cc3ccncc3)CCCCN12` gave Pf Dd2 growth -49, T cruzi growth-1 47 and C diff HTS 11.
CCNC(=O)C[C@H]1CC[C@@H]2[C@H](COC[C@H](O)CN2C(=O)Nc2ccc(Cl)c(Cl)c2)O1 was read as Pf Dd2 growth 9 and T cruzi growth-1 -7.
COc1cccc(-c2ccc3c(c2)[C@H]2[C@H](CCN2C(=O)C2CCOCC2)[C@H](CO)N3)c1 was read as Pf Dd2 growth -24, T cruzi growth-1 inconclusive, C diff HTS -6, T cruzi growth-2 103*, T cruzi growth-3 65, NIH3T3 tox 3 and 3T3 cytotox 2 20.
COc1ccc(NC(=O)N2CC(=O)N3[C@H](C2)[C@H](c2ccc(C#CCC4CCCC4)cc2)[C@@H]3CO)cc1 was read as Pf Dd2 growth -33 and C diff HTS -1.
C[C@H](CO)N1C[C@H](C)[C@H](CN(C)S(=O)(=O)c2ccccc2)OCCCC[C@H](C)Oc2ccc(NC(=O)Nc3ccccc3)cc2C1=O was read as Pf Dd2 growth -36, T cruzi growth-1 100*, T cruzi growth-2 108*, T cruzi growth-3 65, NIH3T3 tox -10 and 3T3 cytotox 2 54*.
CNC[C@H]1Oc2ccc(NC(=O)Cn3cnnn3)cc2C(=O)N([C@@H](C)CO)C[C@@H]1C was read as Pf Dd2 growth 42, T cruzi growth-1 14 and C diff HTS -1.
`CC(C)NC(=O)N(C)C[C@H]1Oc2cc(-c3ccccc3)ccc2S(=O)(=O)N([C@H](C)CO)C[C@H]1C` gave Pf Dd2 growth 13, T cruzi growth-1 56 and C diff HTS -7.
Screening O=C(C[C@H]1C[C@@H]2c3cc(NC(=O)c4ccc5c(c4)OCO5)ccc3O[C@@H]2[C@@H](CO)O1)NCc1ccc(Oc2ccccc2)cc1 returned Pf Dd2 growth -28, T cruzi growth-1 148*, C diff HTS -5, T cruzi growth-2 111*, T cruzi growth-3 43, NIH3T3 tox 42* and 3T3 cytotox 2 34*.
For Cc1ccccc1-c1cnc2c(c1)C(=O)N([C@@H](C)CO)C[C@@H](C)[C@@H](CN(C)C(=O)c1cccnc1)O2 the results were T cruzi growth-1 -15 and C diff HTS 5.
For CCC(=O)N1CCCCN2[C@H](CO)[C@H](c3ccc(C#Cc4ccccc4)cc3)[C@H]2C1 the results were Pf Dd2 growth -27, T cruzi growth-1 108*, C diff HTS 2, T cruzi growth-2 86, T cruzi growth-3 44, NIH3T3 tox 40* and 3T3 cytotox 2 106*.
For CO[C@H]1CN(C)C(=O)c2cc(NC(=O)NC(C)C)ccc2OC[C@@H](C)NC[C@H]1C the results were Pf Dd2 growth 19, T cruzi growth-1 10 and C diff HTS -9.
Screening COCC(=O)Nc1ccc2c(c1)[C@@H]1C[C@@H](CC(=O)NCc3ccc(-c4ccccc4)cc3)O[C@H](CO)[C@@H]1O2 returned Pf Dd2 growth 16, T cruzi growth-1 35 and C diff HTS -2.
Screening CC=Cc1ccc2n(c1=O)C[C@@H]1[C@@H](CO)[C@H](C(=O)N3CCc4ccccc4C3)[C@H]2N1CC (mixture of isomers) returned T cruzi growth-1 -71 and C diff HTS 1.
For CC(C)CC#Cc1ccc2c(c1)O[C@@H](CN(C)C(=O)c1ccncc1)[C@@H](C)CN([C@@H](C)CO)S2(=O)=O the results were Pf Dd2 growth -3, T cruzi growth-1 107*, C diff HTS 4, T cruzi growth-2 inconclusive, T cruzi growth-3 71, NIH3T3 tox 3 and 3T3 cytotox 2 62*.
For CCCNC(=O)N1[C@@H](C#N)[C@H](c2ccc(C3=CCCCC3)cc2)[C@@H]1CO the results were Pf Dd2 growth -67, T cruzi growth-1 103*, C diff HTS -22, T cruzi growth-2 98*, T cruzi growth-3 107*, NIH3T3 tox 21 and 3T3 cytotox 2 33*.
C[C@@H]1CCCCO[C@@H](CN(C)CC2CCCCC2)[C@@H](C)CN([C@@H](C)CO)C(=O)c2cc(NC(=O)c3ccccc3)ccc2O1 was read as Pf Dd2 growth -67, T cruzi growth-1 76 and C diff HTS -7.
For COc1ccc(NC(=O)N(C)C[C@@H]2Oc3ncc(-c4ccc(OC)cc4)cc3C(=O)N([C@H](C)CO)C[C@@H]2C)cc1 the results were Pf Dd2 growth -3 and T cruzi growth-1 50.
COc1ccc(NC(=O)N(C)C[C@@H]2OCCCC[C@H](C)Oc3ccc(NC(=O)CCCN(C)C)cc3C(=O)N([C@H](C)CO)C[C@@H]2C)cc1 was read as Pf Dd2 growth -2, T cruzi growth-1 87 and C diff HTS -8.
For C[C@@H]1CN([C@@H](C)CO)C(=O)Cc2cc(NC(=O)C3CC3)ccc2O[C@H]1CN(C)Cc1ccc2c(c1)OCO2 the results were Pf Dd2 growth -46, T cruzi growth-1 45 and C diff HTS -9.
C[C@H](CO)N1C[C@H](C)[C@@H](CN(C)Cc2ccc3c(c2)OCO3)Oc2ccc(NS(=O)(=O)c3cccs3)cc2CC1=O was read as Pf Dd2 growth -17, T cruzi growth-1 94 and C diff HTS -12.
`O=C(CCN1CCCCC1)N[C@@H]1CC[C@H](CC(=O)N2CCC(Cc3ccccc3)CC2)O[C@@H]1CO` gave Pf Dd2 growth -15 and T cruzi growth-1 92.
Screening COc1ccc(S(=O)(=O)Nc2cccc3c2O[C@@H](CN(C)Cc2ccc(C(=O)Nc4ccccc4N)cc2)[C@@H](C)CN([C@@H](C)CO)C3=O)cc1 returned Pf Dd2 growth -45, T cruzi growth-1 inconclusive, C diff HTS 15, T cruzi growth-2 89, T cruzi growth-3 83, NIH3T3 tox -3 and 3T3 cytotox 2 37*.

Assay outcomes deposited in PubChem BioAssay by Broad Institute.
